PubChem BioAssay AID1159580 (chemical genetic matrix, 2015)
“And” between values parts separate entries of the source, which are not always exact repeats. Equal values may be shown once. Among all 5,500 compounds or so, about 2,000 (36%) were called active. Inconclusive results (about 18%) are left out. The list shows a part of the results. A number with no mark means an inactive call. Cut-off read from the data, not from the text of the source: active = normalized growth mostly below about 0.91 (no sharp cut-off); inconclusive = no clear call, values can overlap the other calls; inactive = mostly above about 0.92.

Experiment: chemical genetic growth profiling, strain panel (AID 1159580);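 note: tested at 20 µM; growth read once vehicle control cultures reached saturation at 30 °C; 1 = growth at the plate median or of vehicle wells; lower values mean less growth of the strain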
Details: S. cerevisiae deletion strains, growth OD

CCN(CC)C(C)CN1c2ccccc2Sc2ccccc21 (configuration not stated)
normalized growth (locus YAL013W, strain DEP1, hits give low values): 0.983 | normalized growth (locus YAL021C, strain ccr4, hits give low values): 0.399 (active) | normalized growth (locus YAL026C, strain drs2, hits give low values): 0.77 (active) | normalized growth (locus YAL030W, strain snc1, hits give low values): 0.965 | normalized growth (locus YBL061C, strain skt5, hits give low values): 0.909 (active) | normalized growth (locus YBR009C, strain hhf1, hits give low values): 0.925 | normalized growth (locus YBR021W, strain FUR4, hits give low values): 0.852 | normalized growth (locus YBR023C, strain chs3, hits give low values): 0.889 (active) | normalized growth (locus YBR171W, strain sec66, hits give low values): 0.998 | normalized growth (locus YBR229C, strain ROT2, hits give low values): 0.982 | normalized growth (locus YBR231C, strain swc5, hits give low values): 0.937 | normalized growth (locus YBR279W, strain paf1, hits give low values): 0.896 (active) | normalized growth (locus YCL011C, strain gbp2, hits give low values): 0.953 | normalized growth (locus YCL016C, strain dcc1, hits give low values): 0.923 | normalized growth (locus YCL029C, strain bik1, hits give low values): 0.933 | normalized growth (locus YCL061C, strain MRC1, hits give low values): 0.932 | normalized growth (locus YCL069W, strain vba3, hits give low values): 0.947 | normalized growth (locus YCR088W, strain abp1, hits give low values): 0.986 | normalized growth (locus YDL005C, strain med2, hits give low values): 1 | normalized growth (locus YDL035C, strain GPR1, hits give low values): 0.917 | normalized growth (locus YDL040C, strain nat1, hits give low values): 1 | normalized growth (locus YDL074C, strain BRE1, hits give low values): 0.864 | normalized growth (locus YDL101C, strain DUN1, hits give low values): 0.978 | normalized growth (locus YDL134C, strain PPH21, hits give low values): 0.966 | normalized growth (locus YDL185W, strain tfp1, hits give low values): 0.947 | normalized growth (locus YDL192W, strain arf1, hits give low values): 0.97 | normalized growth (locus YDR001C, strain nth1, hits give low values): 0.987 | normalized growth (locus YDR069C, strain doa4, hits give low values): 0.973 | normalized growth (locus YDR101C, strain arx1, hits give low values): 0.967 | normalized growth (locus YDR137W, strain rgp1, hits give low values): 1.14 | normalized growth (locus YDR150W, strain NUM1, hits give low values): 0.977 | normalized growth (locus YDR159W, strain sac3, hits give low values): 0.775 (active) | normalized growth (locus YDR162C, strain NBP2, hits give low values): 0.987 | normalized growth (locus YDR195W, strain ref2): 1.23 [resistant] (active) | normalized growth (locus YDR297W, strain sur2, hits give low values): 0.939 | normalized growth (locus YDR318W, strain mcm21, hits give low values): 0.926 | normalized growth (locus YDR334W, strain swr1, hits give low values): 1.03 | normalized growth (locus YDR335W, strain msn5, hits give low values): 0.959 | normalized growth (locus YDR388W, hits give low values): 0.914 (active) | normalized growth (locus YDR392W, strain spt3, hits give low values): 0.911 | normalized growth (locus YDR502C, strain sam2, hits give low values): 0.954 | normalized growth (locus YEL003W, strain gim4, hits give low values): 0.984 | normalized growth (locus YEL037C, strain rad23, hits give low values): 0.984 | normalized growth (locus YEL061C, strain CIN8 (second series), hits give low values): 0.992 | normalized growth (locus YEL061C, strain CIN8, hits give low values): 0.991 | normalized growth (locus YER015W, strain faa2, hits give low values): 0.937 | normalized growth (locus YER016W, strain bim1, hits give low values): 0.921 (active) | normalized growth (locus YER110C, hits give low values): 0.956 | normalized growth (locus YER111C, strain swi4, hits give low values): 0.987 | normalized growth (locus YER155C, strain BEM2 (second series), hits give low values): 0.751 (active) | normalized growth (locus YER155C, strain BEM2, hits give low values): 0.964 | normalized growth (locus YER167W, strain BCK2, hits give low values): 0.909 | normalized growth (locus YFR010W, strain ubp6, hits give low values): 0.914 | normalized growth (locus YGL078C, strain dbp3, hits give low values): 0.98 | normalized growth (locus YGL086W, strain mad1, hits give low values): 0.952 | normalized growth (locus YGL167C, strain pmr1, hits give low values): 0.999 | normalized growth (locus YGL173C, strain kem1, hits give low values): 0.898 (active) | normalized growth (locus YGL227W, strain vid30, hits give low values): 0.995 | normalized growth (locus YGL240W, strain doc1, hits give low values): 0.799 (active) | normalized growth (locus YGL248W, strain PDE1, hits give low values): 0.957 | normalized growth (locus YGL253W, strain hxk2, hits give low values): 0.907 (active) | normalized growth (locus YGR078C, strain PAC10, hits give low values): 0.905 | normalized growth (locus YGR135W, strain pre9, hits give low values): 0.918 | normalized growth (locus YGR229C, strain SMI1, hits give low values): 0.904 | normalized growth (locus YGR252W, strain gcn5, hits give low values): 0.72 (active) | normalized growth (locus YHR013C, strain ard1, hits give low values): 0.972 | normalized growth (locus YHR027C, strain rpn1, hits give low values): 0.796 (active) | normalized growth (locus YHR030C, strain SLT2, hits give low values): 0.976 and 1.03 | normalized growth (locus YHR079C, strain IRE1 (second series), hits give low values): 0.935 | normalized growth (locus YHR079C, strain IRE1, hits give low values): 1.06 | normalized growth (locus YHR094C, strain hxt1, hits give low values): 0.95 | normalized growth (locus YHR129C, strain ARP1, hits give low values): 0.986 | normalized growth (locus YHR142W, strain chs7, hits give low values): 0.863 (active) | normalized growth (locus YHR200W, strain rpn10, hits give low values): 0.95 | normalized growth (locus YIL066C, strain RNR3, hits give low values): 0.97 | normalized growth (locus YIL073C, strain SPO22, hits give low values): 0.767 | normalized growth (locus YIL125W, strain kgd1, hits give low values): 0.98 | normalized growth (locus YIR030C, strain dcg1, hits give low values): 0.953 | normalized growth (locus YJL092W, strain hpr5, hits give low values): 0.954 | normalized growth (locus YJL095W, strain BCK1 (second series), hits give low values): 0.946 | normalized growth (locus YJL095W, strain BCK1, hits give low values): 0.861 and 1.02 | normalized growth (locus YJL115W, strain asf1, hits give low values): 0.992 | normalized growth (locus YJL129C, strain trk1, hits give low values): 1.04 | normalized growth (locus YJL134W, strain LCB3, hits give low values): 0.986 | normalized growth (locus YJL154C, strain vps35, hits give low values): 0.975 | normalized growth (locus YJL164C, strain tpk1, hits give low values): 0.928 | normalized growth (locus YJL166W, strain qcr8, hits give low values): 0.898 (active) | normalized growth (locus YJL168C, strain set2, hits give low values): 0.961 | normalized growth (locus YJL187C, strain SWE1 (second series), hits give low values): 0.957 | normalized growth (locus YJL187C, strain SWE1, hits give low values): 0.911 (active) | normalized growth (locus YJR043C, strain POL32, hits give low values): 0.903 | normalized growth (locus YJR066W, strain TOR1, hits give low values): 0.872
